Among all 580,000 compounds or so, about 6,100 (1.1%) were called active. Inconclusive results (about 15%) are left out. Many of the other results were omitted from the sample, so actives are more common in it than they were. Unmarked numbers belong to inactive results. The call rests on the fitted dose curve; in most records, active means well fitted inhibition curve with a large enough effect; inconclusive means small, poorly fitted or top-dose-only effect, or another doubt; inactive means no such curve, though single readings can be large or run the other way.
What follows are compounds tested against Polyunsaturated fatty acid lipoxygenase ALOX12 (Homo sapiens) (UniProt P18054) (assay: Primary qHTS assay for inhibitors of human arachidonate 12S-lipoxygenase (ALOX12): Round 2). Conditions: purified 12hLO, xylenol orange hydroperoxide absorbance; series mostly up to 108 µM; activity change, negative = inhibition: at the top concentration.
From the text: Assay Provider: Theodore R. Holman Ph.D. University of California, Santa Cruz, California Human lipoxygenase 12hLO is a member of the closely related lipoxygenase family of enzymes which catalyze the site-specific oxidation of arachidonic acid to various hormone precursor molecules and as such is a candidate for drug development in a variety of disease areas, such as cancer and inflammation. Inhibition of 12hLO activity was screened by utilizing arachidonic acid as a substrate. The extent of hydroperoxide product formation was measured by a secondary chromogenic reaction in which xylenol orange (XO, Sigma-Aldrich, cat. number 39,818-7) reacts with the ferric ions produced from the reaction between the hydroperoxide and ferrous ions. The Fe (III)-XO complex is characterized with red-shifted absorbance at 560 nm. A purified preparation of human 12hLO was supplied by Dr. Holman laboratory, University of California, Santa Cruz.
PROTOCOL TABLE SEQUENCE No. (e.g., 1, 2, 3, etc.); […] (e.g., Cells, Incubation, Reagent, etc.); VALUE; DESCRIPTION 1; Enzyme; 3 uL; 150 nM 12hLO enzyme solution dispensed in 1536-well Greiner black, clear bottom plates. 2; Compound; 23 nL; compounds and controls were added. 3; Incubate; 15 min; room temperature. 4; Substrate; 1 uL; 40 uM arachidonic acid (final concentration). 5; Incubate; 30 min; room temperature. 6; Reagent; 4 uL; Fe-XO solution was added to each well. 7; Incubation; 30 min; room temperature 8; Detector; absorbance; Read 1 at 405 nm absorbance using ViewLux (Perkin-Elmer) CCD imager. 9; Detector; absorbance; Read 2 at 573 nm absorbance using ViewLux (Perkin-Elmer) CCD imager. NOTES (numbers refer to sequence above) 1; 150 nM 12hLO (final concentration) in buffer solution (25 mM Hepes, 0.01% Triton X-100, pH 7.0) was dispensed in columns 1, 2, 5-48. Column 1 is neutral (100% activity). Buffer only was dispensed in columns 3 and 4 as no enzyme negative controls. The plates were covered with metal lids with gas-exchange holes. 2; Compounds were pin transferred via a Kalypsys Pin Tool (Wako USA) in column 5-48. Control compound was transferred in column 2, titration of nordihydroguaiaretic acid (NDGA, Sigma-Aldrich, N5023) with top concentration of 20 mM in DMSO then 1:3 dilution in duplicate. Dilution factor of 23 nL into 4 uL final assay volume. 3; Covered assay plates were incubated for 15 min at room temperature. 4; Substrate was added to start the reaction; 40 uM arachidonic acid (Sigma-Aldrich, St. Louis, MO) was dispensed throughout the plate. 6; Chromogenic detection reagent solution (divalent iron/xylenol orange, Fe-XO) was added to each well: 200 uM xylenol orange, 300 uM ferrous ammonium sulfate prepared freshly in 50 mM sulfuric acid. 8, 9; Two absorbance readouts were obtained at 405 nm and at 573 nm using a ViewLux high-throughput CCD plate imager (Perkin-Elmer). The 573 to 405 (Read 2 / Read 1) absorbance ratio was used to compute reaction progress.
On the % scale 0 is the no-effect control and ±100 the full control effect; potency means the concentration at half of the fitted maximal effect.

Chain of Polyunsaturated fatty acid lipoxygenase ALOX12 (Homo sapiens) (P18054 whole entry, looked up): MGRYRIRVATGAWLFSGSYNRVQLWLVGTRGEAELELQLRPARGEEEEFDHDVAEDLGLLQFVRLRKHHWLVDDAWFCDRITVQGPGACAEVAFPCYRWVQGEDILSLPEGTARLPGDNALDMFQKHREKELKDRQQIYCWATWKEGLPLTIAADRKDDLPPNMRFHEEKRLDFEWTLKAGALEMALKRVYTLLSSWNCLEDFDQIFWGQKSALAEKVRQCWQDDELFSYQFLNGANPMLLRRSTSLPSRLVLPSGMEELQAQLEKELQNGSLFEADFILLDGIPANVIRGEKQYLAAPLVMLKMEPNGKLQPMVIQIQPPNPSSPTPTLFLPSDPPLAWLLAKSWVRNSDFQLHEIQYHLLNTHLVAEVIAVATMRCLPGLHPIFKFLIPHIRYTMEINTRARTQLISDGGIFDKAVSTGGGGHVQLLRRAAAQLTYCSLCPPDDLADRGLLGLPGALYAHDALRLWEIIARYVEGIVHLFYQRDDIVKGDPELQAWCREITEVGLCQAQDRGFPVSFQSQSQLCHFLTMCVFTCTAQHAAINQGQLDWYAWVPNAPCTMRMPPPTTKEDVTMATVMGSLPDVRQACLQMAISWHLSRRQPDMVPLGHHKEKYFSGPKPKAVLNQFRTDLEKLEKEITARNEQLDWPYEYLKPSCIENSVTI

| SMILES | Potency | activity change, negative = inhibition |
| --- | --- | --- |
| Cc1nn(Cc2cccc(F)c2)c(C)c1NS(=O)(=O)c1c(C)nn(C)c1C |  | -45.1% |
| COc1cccc(NC(=O)c2ccc3c(c2)NC(C)(COc2ccccc2)CO3)c1 (configuration not stated) |  | -2.36% [at 176 µM] |
| COc1cc(OC)cc(C(=O)OCC(=O)Nc2c(C)cccc2C(C)C)c1 |  | 11% |
| Fc1ccccc1-c1n[nH]c2c1CN(Cc1cccc3c1OCO3)CC2 |  | -12.2% |
| CCOC(=O)c1cccc(NC(=O)C2=Cc3ccccc3OC=C2)c1 |  | -0.337% |
| CCn1nc(C(=O)Nc2ccccn2)c2ccccc2c1=O |  | -0.227% |
| CN(CCOc1ccccc1)C(=O)c1cc(-c2ccco2)nc2ccccc12 | 31.6 µM (active) |  |
| COc1ccccc1N1CCN(C(=O)C2CCN(S(=O)(=O)c3c(C)noc3/C=C/c3ccc(C)cc3)CC2)CC1 |  | -5.47% |
| O=C(NC1CCS(=O)(=O)C1)c1cc2sccc2n1Cc1ccccc1 (configuration not stated) |  | 6.34% |
| CCOC(=O)N1CCN(C(=O)c2ccc(N3C(=O)CCS3(=O)=O)cc2)CC1 |  | 29.3% |
| CN1CCN(c2ccc3nnc(C4CCC4)n3n2)CC1 |  | 54.1% |
| CC1CCCCN1C(=O)Cn1c(=O)oc2cc(S(=O)(=O)N3CCCCC3)ccc21 (configuration not stated) |  | 1.67% |
| Cc1cc(Br)ccc1NC(=O)C1CCCCC1 |  | 0.587% |
| COC(=O)COc1ccc2c(=O)c(Oc3ccccc3Br)coc2c1 |  | 0% |
| [O-]/[N+](=C\c1ccc2ccccc2n1)c1ccccc1 | 11.2 µM (active) |  |
| O=C(COc1ncnc2c(Cl)cc(Cl)cc12)Nc1cc(F)ccc1F |  | -2.36% |
| CCc1nnc(SCC(=O)Nc2ccccc2OC)n1-n1cccc1 |  | 0.0227% |
| CCN(CC(=O)NC(C)C)C(=O)Cn1c(=O)c2c(ncn2CC(C)C)n(Cc2ccccc2)c1=O |  | 0.5% |
| O=C1C=C(c2cccc(Cl)c2O)C[C@@H](c2ccc(F)cc2)C1 |  | -27.3% |
| CCN1C(=O)[C@H]2[C@@H](c3ccccc3)N[C@]3(CCCN(Cc4ccc(C)cc4)C3=O)[C@H]2C1=O | 4.47 µM (active) |  |
| Cc1ccc(C(NC(=O)C2CCN(CCOc3ccc(Cl)cc3Cl)CC2)c2ccccn2)cc1 (configuration not stated) | 56.2 µM (active) |  |
| Cc1ccc(NC(=O)c2n[nH]c(=O)c3ccccc23)c(C)c1 |  | -13.1% |
| c1ccc(CN2CCc3c(sc4c3c(N3CCOCC3)nc3nnnn34)C2)cc1 |  | -7.17% |
| CN(CC(=O)Nc1cc(Cl)ccc1F)Cc1ccccc1N1CCCCC1 |  | 10.9% |
| C[N+](C)(C)CC#CCCCC#CC[N+](C)(C)C | 11.2 µM (active) |  |
| O=C(O/N=C1\CCCc2oc3c(c21)CCCC3)c1ccc(Cl)c(Cl)c1 |  | 9.98% |

| SMILES | Potency | activity change, negative = inhibition |
| --- | --- | --- |
| Fc1ccc(OC2CN(Cc3cccnc3)C2)c(F)c1 |  | 10.3% [at 12.5 µM] |
| CCOc1ccccc1NC(=O)C1CCN(S(=O)(=O)c2c(C)nn(C)c2C)CC1 |  | 24.8% |
| CCC1(C)Cc2c(sc3[nH]c(=S)n(Cc4ccccc4)c(=O)c23)CO1 (configuration not stated) | 28.2 µM (active) |  |
| O=C(Nc1ccc2c(c1)OCCO2)C(=O)c1c[nH]c2cc(F)ccc12 |  | -16.1% |
| CCOC(=O)COc1ccc2c(=O)c(-c3ccc(OC)c(OC)c3)c(C)oc2c1 |  | 7.48% |
| COc1cccc(Oc2coc3cc(OC)ccc3c2=O)c1 |  | 21.4% |
| Cc1ccc(-c2noc([C@@H]3Cc4nc[nH]c4CN3C(=O)Nc3ccccc3)n2)cc1 |  | 11.7% [at 176 µM] |
| Cc1ccccc1C(=O)NCCN=C1NS(=O)(=O)c2ccccc21 |  | 9.19% |
| COc1cc(C2C(C(=O)c3sc(C)nc3C)=C(O)C(=O)N2CCN(C)C)cc(OC)c1OC (configuration not stated) |  | 3.5% |
| Cc1nc(NC2CCCCC2)sc1C(=O)Nc1ccccc1 |  | -47.2% |
| COc1c(CNCc2cccnc2N2CCOCC2)c(C)nn1C |  | -0.0455% |
| CCCCCC1CCC(C(=O)Oc2ccc(C#N)cc2)CC1 (configuration not stated) |  | 1.66% |
| Cc1ccc(C(=O)NC(C)C)c(Cl)c1 |  | 25.9% |
| CN(C)c1ccc(C=O)s1 |  | -2.25% |
| CC(Oc1ccc(-c2ccccc2)cc1)C(N)=O (configuration not stated) |  | 47.2% |
| CCc1ccc(C=C2SC(=S)NC2=O)cc1 | 10.9 µM (active) |  |
| CCCCCCSc1ccc([C@@H]2[C@@H]3C(=O)N(CC)C(=O)[C@@H]3[C@]3(C(=O)OC)CCCCN23)cc1OC | 17.8 µM (active) |  |
| O=C(CN1c2ccccc2S(=O)(=O)c2ccccc21)Nc1cccc(C(F)(F)F)c1 |  | -26.5% |
| Cc1ccc(CN2CCC3(Cc4ccccc4CNC3=O)C2)cc1 (configuration not stated) | 28.2 µM (active) |  |
| O=C([C@@H]1C[C@H](F)CN1C(=O)Nc1cc(F)cc(F)c1)N1CCCCC1 |  | 5.28% |
| CCOC(=O)C[C@H]1c2ccc(C(F)(F)F)cc2S(=O)(=O)N1c1ccccc1 |  | -16.8% |
| O=C(/C=C/c1ccc(Cl)c([N+](=O)[O-])c1)c1cccnc1 | 17.8 µM (active) |  |
| COc1ccc(CC(=O)N2CC3ON=C(c4c(F)cccc4Cl)C3C2)cc1OC (configuration not stated) |  | 0.305% |
| CC(C)Cn1cncc1CNC(=O)c1ccc2nc(-c3ccc(F)cc3)cn2c1 |  | 121% |
| COc1ccc(Cl)cc1C(=O)OCCOc1ccccc1F |  | 26.4% |
| Cc1ccc(S(=O)(=O)N2CCN(CC(=O)NC(C)c3cccs3)CC2)cc1 (configuration not stated) | 0.708 µM (active) |  |

Reference: PubChem BioAssay AID1671190 (National Center for Advancing Translational Sciences (NCATS), 2021)
